IL1B secr inh = qHTS for Inhibitors of Inflammasome Signaling: IL-1-beta AlphaLISA Primary Screen | THP-1 LPS/ATP IL-1B secretion, AlphaLISA, 16 h; hits give low values | activity change, % at 57.5 µM | hit rate 4.7% among 360,000; in the data active means activity change below about -50%; inconclusive means mostly about -30% to -49%
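Secreted IL-1B measured by AlphaLISA bead assay after 16 h compound exposure of THP-1 cells; compounds (final up to 57.5 uM) added 1 h before LPS (250 ng/mL) and ATP (1.25 mM) stimulation; lower signal means less secretion.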
Giardia killer = Small Molecules that selectively kill Giardia lamblia: qHTS. Giardia lamblia trophozoite viability. activity change, % at 7.66 µM, hits read low. hit rate 0.15% among 340,000. AID 540267, 2011; in the data active means activity change below about -80%; inconclusive means between about -30% and that limit;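 further: parasites exposed to compound for two days anaerobically before the ATP read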
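Viability, read as ATP luminescence: trophozoites at 100 cells/well, compound added, 48 hrs anaerobic at 37 deg C, then 15-30 min room-temperature development before reading.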
TDP1 cell CPT = qHTS for Inhibitors of human tyrosyl-DNA phosphodiesterase 1 (TDP1): qHTS in cells in presence of CPT | AID 686979, 2013 | Potency, µM (doses to about 46.2 µM), inactives show at the top dose activity change, negative = growth inhibition, most hits filed as inhibitors | hit rate 12% among 420,000 | chicken DT40 Tdp1-/-;hTDP1 cells + 20 nM CPT, ATP luminescence, 48 h; further: potency means the concentration at half of the fitted maximal effect; nearly all actives have a fitted effect of over 55% in size
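Chicken DT40 Tdp1-/- cells complemented with human TDP1, 400 cells/well, exposed to compounds plus 20 nM camptothecin for at least 48 h at 37 C; viability read as ATP content by CellTiter-Glo luminescence.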
DT40 TDP1 no CPT = qHTS for Inhibitors of human tyrosyl-DNA phosphodiesterase 1 (TDP1): qHTS in cells in absence of CPT; hit rate 15% among 420,000; DT40 Tdp1-/- hTDP1 cells, no CPT, ATP luminescence, 48 h; Potency, µM (titrated, usually from 46.2 µM), inactives show at the top dose activity change, negative = growth inhibition, hits mostly inhibitors; further: potency means the concentration at half of the fitted maximal effect; nearly all actives have a fitted effect of over 55% in size
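DT40 Tdp1-/-;hTDP1 cells, no CPT (DMSO vehicle only), 400 cells/well; compounds pin-transferred; ≥48 hr, 37 °C; CellTiter-Glo 30 min RT dark, luminescence read.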
TDP1 inh = qHTS Assay for Inhibitors of Tyrosyl-DNA Phosphodiesterase (TDP1). AID 485290, 2010. Tyrosyl-DNA phosphodiesterase 1 (Homo sapiens), Q9NUW8. recombinant TDP1, AlphaScreen DNA substrate cleavage. hit rate 0.28% among 350,000. Potency, µM (series often up to 130 µM), for the others: top-dose activity change, negative = inhibition, most hits filed as inhibitors; further: potency means the concentration at half of the fitted maximal effect; nearly all actives have a fitted effect of over 40% in size
Target sequence (Q9NUW8 whole entry, looked up): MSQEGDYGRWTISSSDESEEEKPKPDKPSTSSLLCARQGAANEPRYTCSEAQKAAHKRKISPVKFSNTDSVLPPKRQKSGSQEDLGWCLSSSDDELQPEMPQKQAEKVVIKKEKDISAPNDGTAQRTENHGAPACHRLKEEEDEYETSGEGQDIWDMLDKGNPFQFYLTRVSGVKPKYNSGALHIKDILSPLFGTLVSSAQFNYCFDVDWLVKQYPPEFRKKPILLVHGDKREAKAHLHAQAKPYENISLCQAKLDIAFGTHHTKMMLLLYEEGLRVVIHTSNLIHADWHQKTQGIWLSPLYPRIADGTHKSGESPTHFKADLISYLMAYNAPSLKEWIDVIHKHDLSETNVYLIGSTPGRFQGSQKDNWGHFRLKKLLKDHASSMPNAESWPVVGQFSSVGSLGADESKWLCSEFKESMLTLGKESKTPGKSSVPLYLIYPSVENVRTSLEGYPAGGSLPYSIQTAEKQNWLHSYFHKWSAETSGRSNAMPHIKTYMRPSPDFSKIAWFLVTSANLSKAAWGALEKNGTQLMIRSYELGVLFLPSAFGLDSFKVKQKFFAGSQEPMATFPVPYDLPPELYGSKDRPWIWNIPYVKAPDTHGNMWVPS
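Here, a 5' biotin and 3' phosphotyrosine-FITC DNA oligonucleotide reports Tdp1 activity: intact substrate bridges AlphaScreen beads, while cleavage leaves a 3' phosphate and drops signal. All incubations at room temperature.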
ELG1 DNA repair = qHTS screen for small molecules that inhibit ELG1-dependent DNA repair in human embryonic kidney (HEK293T) cells expressing luciferase-tagged ELG1 | HEK293T ELG1-luciferase reporter, luminescence, 16 h; DNA damage induced by 5-fluorouridine | Potency, µM (top dose mostly 46.1 µM), without a hit: at the top dose activity change, negative = inhibition, most hits filed as inhibitors | hit rate 2.3% among 330,000 | AID 504467, 2011; further: potency means the concentration at half of the fitted maximal effect; nearly all actives have a fitted effect of over 55% in size
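Luminescence from the luciferase reporter, measured 30 min after ONE-Glo reagent at room temperature, was the read-out. Beforehand, 2,000 cells per well were exposed for 16 hr at 37 °C to 5-fluorouridine together with compound or vehicle.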
* = called active by the depositor; ! = not confirmed by another sample; [ ] = remark or other dose. Hits are enriched below; roughly 19% of the tested compounds scored in any of these assays. Unless noted, the call rests on the fitted dose curve; in most records, active means well fitted curve in the direction sought with a large enough effect; inconclusive means small, poorly fitted or top-dose-only effect, or another doubt; inactive means no such curve, though single readings can be large; an effect the other way counts as inactive or inconclusive. On the % scale 0 is the no-effect control and ±100 the full control effect.

Cc1ccc2c(c1)C(=O)N1[C@H]3c4cc(Br)ccc4OC[C@@H]3[C@H](c3ccccc3)[C@]1(C)C(=O)N2 was read as IL1B secr inh -23, Giardia killer -2, TDP1 cell CPT 23µM*, DT40 TDP1 no CPT 23µM*, TDP1 inh 2% and ELG1 DNA repair -9%.
For Cc1ccccc1NC(=O)COc1ccc(Br)cc1CNCCCO the results were IL1B secr inh -13, Giardia killer 6, TDP1 cell CPT -2%, DT40 TDP1 no CPT -10%, TDP1 inh 0% and ELG1 DNA repair 9%.
Screening COc1ccccc1NC(=O)NCc1ccco1 returned IL1B secr inh -68*, Giardia killer 19, TDP1 cell CPT -16%, DT40 TDP1 no CPT inconclusive, TDP1 inh 4% and ELG1 DNA repair 19%.
For CN(C)CCCNC(=O)/C(=C\c1ccc(-c2ccc(Br)cc2)o1)NC(=O)c1ccccc1 the results were IL1B secr inh inconclusive, Giardia killer 7, TDP1 cell CPT 3.7µM*, DT40 TDP1 no CPT 12µM*, TDP1 inh 8% and ELG1 DNA repair -20%.
`COc1ccc(-n2c(=O)c(-c3cccs3)nc3cnc(N(C)C)nc32)cc1` gave TDP1 cell CPT -20% and DT40 TDP1 no CPT -4%.
Screening O=C(Cn1cc(SCc2cccc(F)c2)c2ccccc21)N1CCCC1 returned TDP1 cell CPT inconclusive, DT40 TDP1 no CPT 21µM* and TDP1 inh -3%.
Screening COc1ccc2c(c1)O[C@@H](c1ccc3c(c1)OCO3)[C@H](OC(=O)NCCOc1ccccc1)C2=O returned TDP1 inh 6%.
Screening O=C(CSc1nc(-c2ccco2)cc(C(F)(F)F)n1)Nc1ccc2c(c1)OCO2 returned IL1B secr inh -5, Giardia killer 2, TDP1 cell CPT inconclusive, DT40 TDP1 no CPT inconclusive, TDP1 inh 3% and ELG1 DNA repair inconclusive.
`O=C(COc1cccnc1[N+](=O)[O-])N1CCC(Cc2ccccc2)CC1` gave IL1B secr inh -68*, Giardia killer -23, TDP1 cell CPT inconclusive, DT40 TDP1 no CPT inconclusive, TDP1 inh 0% and ELG1 DNA repair -11%.
Cc1nc(Nc2nc3ccccc3o2)nc(C)c1C was read as IL1B secr inh inconclusive, Giardia killer 27, TDP1 cell CPT -20%, DT40 TDP1 no CPT -69%, TDP1 inh 9% and ELG1 DNA repair inconclusive.
Screening COC(=O)c1cc(S(=O)(=O)N2CCCCCC2)cn1C returned IL1B secr inh 2, Giardia killer -22, TDP1 cell CPT -11%, DT40 TDP1 no CPT -13%, TDP1 inh 1% and ELG1 DNA repair inconclusive.
`COC(=O)c1ccc(NC(=O)CCc2c(C)nc3c(c(C)nn3C(C)(C)C)c2C)cc1` gave TDP1 cell CPT inconclusive, DT40 TDP1 no CPT 18µM* and TDP1 inh 5%.
CC1CCCC(NC(=O)NC(=O)CCl)C1C (stereo not drawn) was read as IL1B secr inh -63*, Giardia killer -9, TDP1 cell CPT 3.7µM*, DT40 TDP1 no CPT 3.7µM*, TDP1 inh -4% and ELG1 DNA repair 21µM*.
For CCc1ccc(NC(=O)Cn2c(=O)n(-c3ccccc3)c(=O)c3ccc(C(=O)NCc4ccc5c(c4)OCO5)cc32)cc1 the results were TDP1 cell CPT inconclusive, DT40 TDP1 no CPT inconclusive and TDP1 inh 0%.
`COc1ccc(NC(=O)Cc2csc(NC(=O)Nc3ccccc3OC)n2)cc1` gave IL1B secr inh -25, TDP1 cell CPT 26µM* and DT40 TDP1 no CPT 23µM*.
CC(C)=C(NC(=O)c1ccccc1)C(=O)Nc1cccc(C)c1 was read as IL1B secr inh 4, Giardia killer -2, TDP1 cell CPT 3%, DT40 TDP1 no CPT 16%, TDP1 inh -1% and ELG1 DNA repair 5%.
`CC(C)(C)c1ccc(Oc2nc3ccccn3c(=O)c2/C=C(\C#N)c2nc3ccccc3[nH]2)cc1` gave TDP1 cell CPT 2%, DT40 TDP1 no CPT -3% and TDP1 inh 1%.
CC1Cc2ccccc2C[N+]1(C)CC(=O)c1ccc(I)cc1 (stereo not drawn) was read as TDP1 cell CPT 10µM* and DT40 TDP1 no CPT 14µM*.
For CCOC(=O)c1ccc(NC(=O)CCc2nc(-c3ccccc3)no2)cc1 the results were IL1B secr inh -9, Giardia killer 1, TDP1 cell CPT 18µM*, DT40 TDP1 no CPT 29µM*, TDP1 inh 0% and ELG1 DNA repair 26µM*.
For Cc1ccc(NC(=O)c2oc3ccc(S(=O)(=O)N4CCC5(CC4)OCCO5)cc3c2C)cc1C the results were IL1B secr inh 0, Giardia killer 30, TDP1 cell CPT 8.2µM*!, DT40 TDP1 no CPT inconclusive, TDP1 inh 10% and ELG1 DNA repair 6.5µM*.
For Cc1cc2c(cc1C)CSC(c1ccccc1O)SC2 the results were IL1B secr inh -15, Giardia killer 5, TDP1 cell CPT inconclusive, DT40 TDP1 no CPT inconclusive, TDP1 inh 6% and ELG1 DNA repair 1%.
`O=C(Nc1ccc(-c2csc(-c3ccccc3)n2)cc1)c1ccccc1Cl` gave IL1B secr inh -11, Giardia killer -1, TDP1 cell CPT 21µM*, DT40 TDP1 no CPT inconclusive, TDP1 inh 6% and ELG1 DNA repair 5%.
For Cc1ccc(Cl)cc1NC(=O)CSc1nc2c(c(=O)[nH]1)CN(Cc1ccccc1)CC2 the results were TDP1 cell CPT -16%, DT40 TDP1 no CPT inconclusive and TDP1 inh 9%.
Screening CC(C)(CNC(=O)c1cnn(-c2ncc3c(n2)-c2ccccc2CC3)c1C1CC1)N1CCOCC1 returned TDP1 cell CPT -10%[9.04 µM] and DT40 TDP1 no CPT 1%.
For O=C1C2C(c3ccccc3)CC=CC2C(c2cccc([N+](=O)[O-])c2)N1Cc1ccccc1 (stereo not drawn) the results were Giardia killer 17 and TDP1 inh 13%.
For CC(=O)Nc1cccc(-c2cc(NC(C)=O)c3ncc(-c4cccc(C(F)(F)F)c4)n3c2)c1 the results were IL1B secr inh -3, TDP1 cell CPT 26µM* and DT40 TDP1 no CPT 23µM*.
CC(C)OC(=O)c1ccc(N2C(=O)C3CC=CCC3C2=O)cc1 (stereo not drawn) was read as IL1B secr inh -5, Giardia killer -7, TDP1 cell CPT -6%, DT40 TDP1 no CPT -17%, TDP1 inh 4% and ELG1 DNA repair 13%.

From PubChem BioAssay
